The values that follow come from PubChem BioAssay AID588334 (Broad Institute, 2011).

In all, about 300,000 compounds went through this assay and about 2,300 (0.77%) were called active. What follows is part of a selection rich in actives, with near analogues and random picks from the rest. Values without a mark were called inactive.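 How the source made its calls: active means mean activation of at least 80% with every replicate also reaching 80%; inconclusive means mean reaches 80% but some replicate falls short; inactive means the rest.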 Where a SMILES comes first, the peptide text is derived from it. [ ]: non-standard residue; d: D form. ξ: configuration not given here. Ac5c = NC1(C(=O)O)CCCC1; ξS = NC(CO)C(=O)O

A short description of this assay: activators of MITF-driven TRPM1 promoter reporter, primary screen, cell-based, SK-MEL-5, luciferase, single point (AID 588334).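 Further: 0% = neutral control wells and 100% = parthenolide positive control wells.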 The following applies: SK-MEL-5 TRPM1-promoter luciferase, 24 h; at 12.5 µM; hits give high values; % of positive control, neutral wells = 0.
`Cc1cc(C(=O)N/N=C\C(Br)=C\c2ccccc2)c(C)o1`: the activation was 15.4%.

In the case of `Cc1cccc(N2O[C@H]3C=CC2CCCC3)n1`, the activation is 63.6%.

For `COC(=O)C1C(=O)c2c([nH]c(C(=O)OCCSC)c2C)CC1C` (centres undefined), the activation was 92.2% (active).

`Cc1ccc2cc(/C=N/NC(=O)[C@@H]3CCCN3)c(Cl)nc2c1`: the activation is 19.1%.

As for `O=C(c1ccc(CSc2ccccc2)cc1)N1CCCCCC1`, the activation was 61.5%.

For `O=C(NN=Cc1ccccc1)c1ccccc1`, the activation is 55%.

With `c1ccc(-c2nnc(SCc3nc4ccccc4[nH]3)o2)cc1`, the activation was -11.4%.

`CCCN(CCC)S(=O)(=O)c1cc2c(cc1Br)CCN2C(=O)CC`: the activation is 3.88%.

With `O=C(Cc1ccc(Cl)cc1)c1ccccc1`, the activation is 89.3% (active).

Take `O=C(c1cccc(S(=O)(=O)N2CCCCCC2)c1)N1CCN(Cc2ccccc2)CC1`: the activation is 4.94%.

As to `COCCOC(=O)c1[nH]c2c(c1C)C(=O)CC(c1ccc(OC)cc1)C2` (centres undefined), the activation is 8.85%.

Take `O=C(N[C@H]1C/C=C\C(c2cccc(F)c2)N(Cc2ccccc2)C(=O)C1)OCC1c2ccccc2-c2ccccc21` (some centres undefined): the activation is 20.8%.

`Cc1cccc(C)c1NC(=S)N1CCCCCC1`: the activation is -1.99%.

Turning to `CSc1ccccc1NC(=O)c1ccc2c(c1)CCN2S(C)(=O)=O`, the activation was 25.3%.

With `COc1cc(NC(=O)COC(=O)c2cc(S(=O)(=O)N3CCOCC3)ccc2F)cc(OC)c1`, the activation is 1.31%.

As to `Fc1cccc(Cl)c1CSc1ccc(-c2ccco2)nn1`, the activation is 93.7% (active).

`Cc1nn(-c2ccccc2)c2c1C(c1cccc([N+](=O)[O-])c1)N(c1ccccc1)C(=O)N2` (centres undefined): the activation is -8.33%.

Take `O=S(=O)(O)c1cc2onnc2c2ccccc12`: the activation was -3.61%.

Consider `COc1ccccc1N(CC(=O)Nc1ccc(C)cc1Cl)S(=O)(=O)c1cccs1`, for which the activation was -4.34%.

In the case of `Cc1ccc(OCc2cc(C(=O)N(C)CCc3ccccc3)no2)cc1C`, the activation was 111% (active).

`COc1ccc(NC(=O)Nc2ccc3nsnc3c2)cc1`: the activation was 92.9% (active).

`CCCOc1ccc(C(=O)NCCc2ccccc2)cc1`: the activation is -2.06%.

Turning to `C=CC[C@@H](Cc1ccc(F)cc1)C(=O)OC[C@H]1CCCN1C(=O)[C@H](CC=C)CC(=O)N(CCO)Cc1ccccc1`, the activation was 12.6%.

With `C1=C(CCNc2ncnc3c2cnn3-c2ccccc2)CCCC1`, the activation is 94.3% (active).

`O=C1NC[C@@H](c2ccccc2)OC(=O)[C@H](Cc2ccc(F)cc2)CC/C=C/C[C@H]1CC(=O)N(CCO)Cc1ccccc1`: the activation is -2.43%.

For the compound `O=C(Nc1cccc(S(=O)(=O)N2CCOCC2)c1)C12CC3CC(CC(C3)C1)C2`, the activation is 12.4%.

As to `Cc1ccc(-c2cc(C(=O)N3CCc4ccccc4C3)no2)cc1`, the activation is -5%.

For the compound `CCOC(=O)C(CO)NC(=O)C1(NC(C)=O)CCCC1` (centres undefined) (Ac-[Ac5c]-[ξS]-OEt), the activation is 14.3%.

`COc1cc(/C=C/c2ccc(/C=C/c3cc(OC)c(OC)c(OC)c3)cc2)cc(OC)c1OC`: the activation is -15.7%.

For `CC(C)=CCc1ccc(O)c(=O)cc1C(C)C`, the activation is -70.3%.

Consider `Cc1ccc(NC(=O)Nc2ccc3oc(C)nc3c2)cc1`, for which the activation is 92.6% (active).

As to `COc1ccc(NC(=O)/C(N=Nc2cccc(S(=O)(=O)Nc3ccc(SC(F)F)cc3)c2)=C(\C)O)cc1`, the activation was -7.51%.

As to `Cc1nc2cc(NCc3cccs3)ccc2n1C`, the activation was 90.7% (active).

On to `CCCCn1nc(C(=O)N2CCc3ccccc32)c2ccccc2c1=O`, for which the activation was -15.9%.

With `O=C(NC(=S)NC1CCCCC1)c1ccc(Cl)cc1`, the activation is 138% (active).

Take `O=C(NCc1cccnc1)C(=O)Nc1nc(-c2ccccc2)cs1`: the activation is 54.4%.

`c1ccc2c(CSCc3nc4ccccc4[nH]3)cccc2c1`: the activation is -9.4%.

With `COc1ccc2nc(SCc3ccccc3)nc(C)c2c1`, the activation was 91.9% (active).

On to `CC(C)OC(=O)CN1C(=O)C(=O)c2ccccc21`, for which the activation was -5.18%.

Take `Cc1ccccc1OCC(=O)Nc1ccc2c(c1)ncn2C`: the activation was 152% (active).

`CCc1c(C)c2ccc(OC3CCCCC3=O)cc2oc1=O` (centres undefined): the activation was 92.6% (active).

Take `S=C(c1ccc(-c2ccccc2)o1)N1CCCCC1`: the activation is 99.8% (active).

In the case of `COc1ccc(/C=N/NC(=O)Nc2ccc3nsnc3c2)c(OC)c1`, the activation was 4.9%.

`Cc1noc(C)c1CCC(=O)N1CCCC(CO)(Cc2ccccc2)C1` (centres undefined): the activation was 67.5%.

For the compound `COc1ccc(N=Nc2ccc(O)c(P(=O)(c3ccccc3)c3ccccc3)c2)cc1`, the activation was 5.85%.

In the case of `CCCCc1ccc(NC(=S)NCCCN2CCOCC2)cc1`, the activation was 13.8%.

`COc1ccc(CNCCCNCc2ccc(OC)c(OC)c2)cc1OC`: the activation was 7.54%.

Regarding `O=c1c2ccccc2nnn1CSc1nnnn1-c1ccccc1`, the activation was 87.9% (active).

In the case of `CCC1([N+](=O)[O-])COC(c2ccc(C(C)C)cc2)OC1` (centres undefined), the activation is 53.9%.

Regarding `O=C(CCc1ccccc1)Nc1cccc(-c2nnc(-c3ccco3)o2)c1`, the activation was 10.8%.

For the compound `Cc1ccc(NN=C2C(=O)OC(C)(C)OC2=O)c(C)c1`, the activation is 120% (active).

For `CSc1ncnc2c1ncn2CC(=O)C1CCC2C3CCC4=CC(=O)CCC4(C)C3CCC12C` (centres undefined), the activation was -44.7%.

`COC[C@@H]1NS(=O)(=O)c2ccc(Br)cc2O[C@H]1c1ccccc1`: the activation is 7.36%.

On to `N#CCc1c[nH]c2ccc([N+](=O)[O-])cc12`, for which the activation is 11.4%.

Consider `O=[N+]([O-])c1ccc(COc2ccccc2CN2CCOCC2)cc1`, for which the activation was -8.16%.

As to `O=C(Nc1ccc(Cl)cn1)c1ccc2c(c1)OCCO2`, the activation is 5.88%.

As to `O=C1C=C(NS(=O)(=O)c2ccccc2)C(=O)c2ccccc21`, the activation was -65.5%.

As to `C=CCNC(=O)/C=C/c1ccc(C(C)C)cc1`, the activation was 89.4% (active).

For the compound `COc1cc(OC)cc(-c2c(C#Cc3ccsc3)c3cc(-c4ccc(SC)cc4)ccc3n2C)c1`, the activation was 6.54%.

On to `COc1ccc(S(=O)(=O)Nc2cccc3c2O[C@H](CN(C)S(=O)(=O)c2ccc(OC)cc2)[C@@H](C)CN([C@H](C)CO)C3=O)cc1`, for which the activation was 0.473%.

On to `COc1ccc(-c2ccc3c(c2)[C@@H]2C[C@H](N(C)S(=O)(=O)c4ccccc4)[C@H]([C@H](C)O)C(=O)N2CC3)cc1`, for which the activation was -7.92%.

Regarding `CC/C(=C\c1ccc(Cl)cc1)c1ccncc1`, the activation is -3.21%.

As for `CS(=O)(=O)N1CCc2cc(C(=O)Nc3ccccc3Br)ccc21`, the activation is 85.3% (active).

Take `CCCOC(=O)c1[nH]c2c(c1C)C(=O)CC(c1cccs1)C2` (centres undefined): the activation was -44.3%.

Take `O=C(NCCC1=CCCCC1)c1ccc(Cl)c([N+](=O)[O-])c1`: the activation is 31.3%.

Turning to `CC[C@@H](C)[C@@H]1CN([C@@H](C)CN2CCC[C@H]2CN2C(N)=NC[C@H]2C(C)C)C(=N)N1CCc1ccc(Cl)c(Cl)c1`, the activation is 5.32%.

As to `COc1ccc(C(=O)Nc2cc(S(=O)(=O)N3CCCC3)ccc2Cl)cc1`, the activation was 5.82%.

With `CC(C)(C)C(=O)c1cnc(Nc2ccccc2)s1`, the activation is 124% (active).

Regarding `COc1ccc(CC(=O)NC(C)c2ccc(Cl)c(Cl)c2)cc1S(=O)(=O)N1CCOCC1` (centres undefined), the activation is 6.68%.

For `CN(CCc1ccccc1)C(=O)c1cccc(NC(=O)Cc2cccc(NC(=O)C3CCCN(C(=O)CCc4ccccc4)C3)c2)c1` (centres undefined), the activation is -13.3%.

`COc1ccc(S(=O)(=O)N2CCc3ccccc32)cc1C(=O)Nc1cc(S(C)(=O)=O)ccc1Cl`: the activation is -34%.

`O=C1CC[C@@H]2CC3(C[C@@H]4CCN1[C@H]24)Nc1cc([N+](=O)[O-])ccc1NC3=NC1CCCCC1` (some centres undefined): the activation is 3.73%.

`FC(F)(F)c1cccc(N/N=C/c2ccccc2)c1`: the activation is 88.5% (active).

For `CC1CN(Cc2ccccc2)C(=S)NC1=O` (centres undefined), the activation is 3.25%.

As for `Cc1cnc(C(=O)OCC(=O)N2CCc3ccccc32)cn1`, the activation was -0.372%.

As for `Cc1ccc(C(=O)O)c(NC=O)c1OCc1ccccc1`, the activation was 11%.

With `COc1ccc(CNCCCn2cnc3c(OCc4ccccc4)ncnc32)cc1`, the activation was 7.28%.

With `Fc1ccc2cnc(-c3ccccc3)cc2c1`, the activation is 63.9%.

In the case of `CN(C(=O)c1cccc(NC(=O)Cc2ccc(NC(=O)C3CCCN(C(=O)C4CCCC4)C3)cc2)c1)C1CCC1` (centres undefined), the activation is -9.98%.

With `CC(=O)OC1CCC2(C)C(=CCC3C4CC(=O)N(O)C(=O)C4(C)CCC32)C1` (centres undefined), the activation was -5.88%.

Regarding `CC1CCN(C(=S)c2ccc(-c3ccc(Cl)cc3Cl)o2)CC1`, the activation is 28%.

In the case of `O=c1c2ccccc2c(-c2ccc(F)cc2)nn1-c1ccc(C(F)(F)F)cc1`, the activation is -11.9%.

On to `Cc1ccc(CSc2nnc(-c3cnccn3)n2C)cc1`, for which the activation is 12.1%.

Consider `CN(C(=O)c1cccc(NC(=O)Cc2cccc(NC(=O)C3CCCN(C(=O)C4CC4)C3)c2)c1)C1CCC1` (centres undefined), for which the activation is -0.0755%.

Turning to `Cc1nc2cc(NC(=O)NCc3ccccc3)ccc2o1`, the activation is 14.2%.

In the case of `CSc1ccccc1OCc1cc(C(=O)N(C)CCc2c(C)n[nH]c2C)no1`, the activation was 1.76%.

For `COc1cccc(-c2noc(C3CCCN(C(=O)c4ccc(F)cc4)C3)n2)c1` (centres undefined), the activation is -11.5%.

On to `COc1ccc(-c2noc(-c3cccc(OC)c3OC)n2)cc1OC`, for which the activation was 88.3% (active).

In the case of `CSc1ccccc1NC(=O)c1cc(Cl)sc1Cl`, the activation was 3.8%.

Consider `CSCCC(NC(=O)c1ccccc1)C(=O)N1CCN(Cc2ccc(Cl)cc2)CC1` (centres undefined), for which the activation is -8.56%.

As to `COc1ccc(-c2nnc(SCc3cccnc3)o2)cc1`, the activation was 72%.

`Cc1ccc(C(=O)Nc2nnc(-c3cccs3)s2)cc1C`: the activation was 87.8% (active).

As to `O=C(OCC(=O)N1CCCC1)c1ccco1`, the activation was 4.95%.

For `Cc1cccc(NC(=O)c2ccc(S(=O)(=O)N(C)c3ccccc3)cc2)n1`, the activation was 1.38%.

For the compound `c1ccc(CSc2nnc(-c3ccco3)n2Cc2ccccc2)cc1`, the activation was 94.3% (active).

For the compound `S=C(NCc1ccc(Cl)cc1)NC1CCCCC1`, the activation is -7.01%.

`COc1ccc(C(=S)Nc2ccccc2)cc1`: the activation is 33.5%.

With `Cc1ccc(-c2nc(-c3ccncc3)no2)c(C)c1`, the activation was 70.8%.

On to `C[C@H](CO)N1C[C@H](C)[C@H](CN(C)CC2CC2)Oc2ccc(NC(=O)CCN3CCOCC3)cc2C1=O`, for which the activation was 4.29%.
